This note sets out measurements from ChEMBL document CHEMBL3988442, “University of Dundee, Small-Polar-MMV Screening Library” (2021).

Molecules are shown by their SMILES. The campaign covered roughly 48,000 compounds. About 13,000 (27%) showed an effect of 50% or more. The list shows a part of the results.

The assay relates to Wolbachia pipientis. Put plainly: Anti-Wolbachia Cell-Based Screen. The class given is functional. Details: scale not given: in the data most compounds retested in dose-response had high values. The conditions noted are these: 5 µM.
For `Cc1csc(C2(NC(=O)NCCN3CCOCC3)CCC2)n1`, the “Percent Effect” value was -15.32%. On to `O=C(N[C@@H]1CCNC[C@H]1O)c1ccccc1OC(F)(F)C(F)F`, for which the “Percent Effect” value is reported as -13.38%.

Turning to `CCOCC1C[C@@H]2OCCN(C(=O)c3ccc[nH]3)[C@H]2C1` (stereo partly specified), the “Percent Effect” value is reported as -14%. Take `CCc1nnc2n1CCN(CCC(=O)Nc1sccc1C#N)C2`: the “Percent Effect” value is on record as 88.78%. Take `CN1N=C(C(=O)N2CCCCC2)S(=O)(=O)c2ccccc21`: the “Percent Effect” value is 9.429%. On to `CCOCCC(=O)NCCNc1nccc(C(F)(F)F)n1`, for which the “Percent Effect” value amounted to -1.225%. Next, `CC(C)Oc1ncccc1CNC(=O)c1ccco1`: 7.44%; `CC(C)=CCCC1(C)C=Cc2c(cc(C)n(CC(=O)O)c2=O)O1` (stereo unspecified): 107.4%. Next, `NCc1ccnc(Oc2ccc(F)cc2)c1`: 111.3%. Next, `CC(C)(C)c1cc(C[C@H]2CNCC[C@H]2CC(=O)N2CCCCC2)no1`: 3.52%; `COCCCC1(C(=O)O)CCCN(C(=O)c2ccc(C(C)C)[nH]c2=O)C1` (stereo unspecified): 4.25%.

On to `Cc1noc(Cl)c1CCC(=O)N1CCC(Nc2cccnn2)CC1`, for which the “Percent Effect” value stood at 97.17%. Next, `O=C(NS(=O)(=O)c1ccccc1Cl)c1cccc2c1OCCO2`: -4.478%.

Take `CCC(C)c1noc(C2CCN(C(=O)c3cccnc3)CC2)n1` (stereo unspecified): the “Percent Effect” value turned out to be -14.35%. Next, `O=C(Nc1cccc(CNCc2cccs2)c1)C1CCCC1`: 0.6832%; `CCS(=O)(=O)N1CCC(c2nccn2Cc2ccccn2)CC1`: -0.918%. For the compound `COCCN1C(=O)C[C@@H]2[C@H]1CCN2C(=O)COc1ccccc1`, the “Percent Effect” value is -17.47%.

In the case of `CN(C)c1ccnc(-c2ccnc3c2ccn3C)n1`, the “Percent Effect” value is on record as -3.285%.

For `O=C(C1CCCOC1)N1CCN(CC(F)(F)F)c2ccccc21` (stereo unspecified), the “Percent Effect” value was determined as 120.4%. Take `CN1CC(C(=O)NCc2ccc(OCc3cccnc3)cc2)CC1=O` (stereo unspecified): the “Percent Effect” value is on record as -2.56%. On to `COc1ccccc1CNC(=O)C1=NN(c2ccc(C)cc2)C(=O)CN1`, for which the “Percent Effect” value is given as 1.348%. Next, `CN1CCO[C@@H]2CN(S(=O)(=O)c3ccccc3)CC[C@@H]2C1.O=C(O)C(F)(F)F`: -5.775%; `O=C(NCc1cccnc1)C1=NN(c2ccccc2)C(=O)CN1`: -0.2289%. Regarding `NC(=O)C1(c2cnccn2)CCCN1Cc1ccc(Cl)cc1` (stereo unspecified), the “Percent Effect” value was 127.2%.

With `Cl.Cl.OC(CN1CCN(Cc2ccccc2)CC1)C1CC1` (stereo unspecified), the “Percent Effect” value was 1.667%. Then `COc1cc(CNC(=O)c2csc(Br)c2)ccn1`, with 70.51%; and `Cc1cc(Cc2ccccc2C)cc(C2CCCNC2)n1` (stereo unspecified), with 111.5%. Regarding `Cc1nnc(CN(C)C2CCN(Cc3nnc(C4CCC4)o3)C2)n1C` (stereo unspecified), the “Percent Effect” value was determined as 92.95%.

On to `CCCC(C)NC1CCN(c2ccc(-n3ccnc3C)cc2)CC1` (stereo unspecified), for which the “Percent Effect” value is given as -8.3%. With `CCC(NC(=O)Nc1cc(F)c(OC)c(F)c1)c1noc(C)n1` (stereo unspecified), the “Percent Effect” value turned out to be -7.836%. Next, `Fc1ccc(CC2CCN(Cc3nccs3)CC2)cc1`: 16.43%; `CN(CC(=O)NC1CCOCC1)C1CCCN(c2cccnn2)C1` (stereo unspecified): 137.1%; `CCOc1nnc(CN(CC)CC(=O)Nc2c(F)cccc2F)s1`: 97.11%. With `CNCC(=O)N1CCCC1c1n[nH]cc1-c1ccccc1F.Cl` (stereo unspecified), the “Percent Effect” value is given as 165.9%. Next, `Cc1noc(C)c1CN1CC[C@H](OCC2CC2)[C@@H](Cc2ccccc2)C1`: -6.774%; `Cc1cc(CN(C)C(=O)NCc2ccccn2)no1`: 9.808%. Then `CCN1CC(C(=O)NC(C)(C)CC)CC1=O` (stereo unspecified), with -10.63%; and `CC(=O)N1CCC2(CCN(C(=O)c3ccc(Cl)c(C(F)(F)F)c3)CC2)C1`, with -5.245%; and `CC(=O)c1csc(-c2csc(Cn3ccc(=O)[nH]c3=O)n2)c1`, with -9.484%. Then `COC(=O)c1ccc(N2CCN(C(=O)c3cnn(C)c3)C(C)C2)cc1` (stereo unspecified), with 5.538%.

For `COC(=O)N1CCC(Nc2cccc(F)c2C#N)CC1`, the “Percent Effect” value is recorded as 6.326%. `Cn1cnc2c1CCN(Cc1nc(-c3ccsc3)no1)C2`: the “Percent Effect” value is given as -4.856%. Next, `CNC(=O)C(C)(C)N(C)C(=O)c1cc(COc2ccccc2OC)[nH]n1`: -2.904%. Next, `COc1cccc(CCC2CCCN(C(=O)c3ccc(=O)n(C)n3)C2)c1` (stereo unspecified): -50.16%; `Cc1nn(C)c(N(C)C)c1CNCc1cccnc1-n1cncn1.Cl`: 6.556%; `CO[C@@H]1CCN(Cc2cccs2)[C@H]1Cc1ccncc1`: 4.278%. Then `CC(C)Oc1cccc(Cc2nc3c([nH]2)CCCNC3=O)c1`, with 11.57%; and `CC(OCC(F)(F)F)C(=O)NCCN(C)C` (stereo unspecified), with -5.396%; and `CN1CCC(CCNC(=O)c2ccc(N(C)S(C)(=O)=O)cc2Cl)CC1`, with -5.905%.

In the case of `Cc1ccc(CN2CCC3(CC2)CN(c2ccccc2)C(=O)CO3)o1.O=C(O)C(F)(F)F`, the “Percent Effect” value stood at 119.8%.

Consider `Cc1nc(C2CCCN2C(=O)COCc2ccccc2)no1` (stereo unspecified), for which the “Percent Effect” value is given as 102.7%. As to `O=C(CN1CCOC1=O)N1CCc2nnc(-c3ccccc3)n2CC1`, the “Percent Effect” value is 3.396%.

For `CC1COCCN1C(=O)c1ccc(=O)n(Cc2ccccc2)n1` (stereo unspecified), the “Percent Effect” value is -2.389%.

Regarding `O=C(CCOc1cccc(F)c1)N1CCCC(n2cccn2)C1` (stereo unspecified), the “Percent Effect” value was determined as 114%. Regarding `Cc1ccc(C)c(-n2ncc(C(=O)N(C)CCc3ccccn3)c2N)c1`, the “Percent Effect” value came out at 159.7%. Then `COc1ccc(CCNC(=O)NCc2cccc(C(N)=O)c2)cc1OC`, with 9.819%; and `CCOC(=O)c1nc(COc2ccc(CC(N)=O)cc2)no1`, with 100.5%. Consider `O=C(NCc1cnn(-c2ccc(F)cc2F)c1)C1CCCO1` (stereo unspecified), for which the “Percent Effect” value is on record as 2.744%.

With `O=C(c1scc2c1OCCO2)N1CCOC(Cc2ccc(F)cc2)C1` (stereo unspecified), the “Percent Effect” value was found to be -34.62%. Next, `Cc1ccc(-c2nnc(CN3CCOCC(CO)C3)o2)n1C` (stereo unspecified): -20.97%. Then `CS(=O)(=O)N1CCOCC12CCN(Cc1ccoc1)CC2`, with 122%; and `CC(=O)N1CCCN(C(=O)NC(C)c2csc3ccccc23)CC1` (stereo unspecified), with -8.175%; and `COCCN(Cc1ccc(F)cc1Cl)C(=O)c1cc(C)no1`, with 3.523%. As to `Cc1nc(CN2CCC3(CC2)CC(=O)N(C)c2ccccc23)cs1.O=C(O)C(F)(F)F`, the “Percent Effect” value is given as -15.31%. Then `Cc1nn(C)cc1-c1cc(C(F)(F)F)c2c(C)nn(CC(=O)O)c2n1`, with 1.02%; and `Cc1cc(S(=O)(=O)N2CCCN3CCCC3C2)ccc1F` (stereo unspecified), with -4.296%.
